Data published in PubChem BioAssay AID2315 (National Center for Advancing Translational Sciences (NCATS), 2010).
Among all 290,000 compounds or so, about 27,000 (9.3%) were called active. Rule as the data show it: active = inhibition mostly above about 28% (no sharp cut-off); inactive = mostly below about 43%. The entries come from a sample that favours actives as a whole.

assay: A qHTS for Small Molecule Inhibitors of Shiga Toxin; settings: Vero cells, Shiga toxin protein synthesis inhibition reporter; at 38.7 µM, hits give high values; also: 0% is about no effect

SMILES	inhibition
CCC(C)Sc1nc2c(cnn2-c2ccc(F)cc2)c(=O)[nH]1 (stereo not drawn)	-5.58% (inactive)
Cc1ccc(OCCCCc2c(C)n[nH]c2C)cc1	25.2% (inactive)
O=C(c1ccccc1F)N(Cc1ccccc1)Cc1ccccc1	18% (inactive)
Cc1c(C(C)(C)O)[nH]c2ccc(C#N)cc12	7.17% (inactive)
CN(CCc1ccccn1)C1CCCN(S(=O)(=O)c2ccccc2Cl)C1 (stereo not drawn)	-6.64% (inactive)
COc1ccc(N2CCN(C(=O)CSc3nc4cc(OC)c(OC)cc4cc3C#N)CC2)cc1	18.6% (inactive)
CC1CCN(C(=O)Cn2cc(C(=O)c3ccco3)c3ccccc32)CC1	21.4% (inactive)
CC(=O)N1CCN(CC(=O)Nc2ccc(C)c(F)c2)CC1	-1.77% (inactive)
CCC(=O)N1CCCc2ccccc21	14.2% (inactive)
Cc1cccc(NC(=O)c2cccc(C(F)(F)F)c2)c1	77.8% (active)
O=C(NCc1ccncc1)C1CCN(C(=O)c2cccc(Cl)c2)CC1	4.24% (inactive)
Cc1ccc(C)c(NC(=O)CCC(=O)NNC(=O)c2cccs2)c1	-2.76% (inactive)
O=C(c1cc(-c2ccc(O)cc2)on1)N1CCCc2ccccc21	91.2% (active)
Cc1ncc(CC(=O)n2cc(C(=O)c3cc(Cl)ccc3O)cn2)s1	8.82% (inactive)
C/C(=N\Nc1cccc(C(=O)O)c1)c1ccc2c(c1)Nc1ccccc1S2	77.7% (active)
CCC(=O)NC(=Nc1nc2ccccc2s1)NC(=O)CC	57.8% (active)
Cc1cc(-c2nnc(SCC(=O)Nc3ccc(F)cc3)n2N)n[nH]1	12.4% (inactive)
COc1ccc(-c2noc(C(C)NS(=O)(=O)c3ccc(NC(C)=O)cc3)n2)cc1 (stereo not drawn)	-7.2% (inactive)
O=C(Nc1nnc(-c2ccccc2)o1)c1cc(-c2cccs2)nc2ccccc12	-9.05% (inactive)
O=C1c2cccc3cccc(c23)C(=O)N1c1cccc(O)c1	-6.01% (inactive)
Cn1cc(S(=O)(=O)Nc2ccc(Cl)cc2Cl)c(=O)n(C)c1=O	-4.85% (inactive)
CCOc1ccc(OCc2cccc(C(=O)N(CC)CC)c2)cc1	160% (active)
C=C(C)COc1ccc(-c2ncncc2-c2ccc(OC)cc2)c(O)c1	-1.7% (inactive)
O=CN1CCN(C(=O)c2ccc3c(c2)OCO3)CC1	2.8% (inactive)
CC(OC(=O)c1ccc2ccccc2n1)C(=O)c1ccccc1 (stereo not drawn)	86.7% (active)

SMILES	inhibition
CCC(O)CNc1nc(-n2nc(C)cc2C)nc2sc3c(c12)CC(C)(C)OC3 (stereo not drawn)	-11.2% (inactive)
C=CCn1c(SCC(=O)NCCCO)nc2sc3c(c2c1=O)CCC3	8.99% (inactive)
CCOc1ccc(Br)cc1S(=O)(=O)Nc1ccc(C(=O)OC(C)C(=O)N(C)c2ccccc2)cc1 (stereo not drawn)	-0.904% (inactive)
Cc1c(NC(=S)NCc2ccc(F)cc2)cccc1[N+](=O)[O-]	-13.6% (inactive)
CCCC(=O)Nc1nc2ccc(NC(=O)c3cccnc3)cc2s1	89.7% (inactive)
COc1cccc(NC(=O)CCNS(=O)(=O)c2ccc3c(c2)oc(=O)n3C)c1	14.5% (inactive)
Clc1ccc(Nc2nc(-c3cccs3)cs2)nc1	70.3% (active)
Cc1nn(CC(=O)Nc2ccc3c(c2)OCO3)c(C)c1[N+](=O)[O-]	-8.73% (inactive)
CCOC(=O)n1c(SCC(=O)N(CC)CC)nc2ccccc21	-11% (inactive)
CN1OC(COC(=O)c2ccc(Cl)cc2)CC1c1ccccc1 (stereo not drawn)	50.7% (active)
CCNC(=O)CCc1nc(-c2ccc(C(C)(C)C)cc2)no1	42.8% (active)
O=C(Nc1ccc(N2CCOCC2)c(Cl)c1)c1ccc(S(=O)(=O)N2CCOCC2)cc1	-13.3% (inactive)
Cc1ccc(SCC(=O)c2sc(-c3ccccc3)nc2C)cc1	-2.76% (inactive)
Cc1ccc(OCC(=O)Nn2cnc3ccccc32)cc1	-4.5% (inactive)
CN(C)CCNC(=O)c1[nH]nc2c1CCc1ccccc1-2	35.7% (inactive)
OC(CNCC1CCCO1)Cn1c2ccc(Br)cc2c2cc(Br)ccc21 (stereo not drawn)	-17.6% (inactive)
COc1cc(C(=O)OCc2ccc([N+](=O)[O-])cc2)cc(OC)c1OC	-13.3% (inactive)
O=C(Nc1ccc2c(c1)OCCO2)c1ccncc1	117% (active)
COc1ccccc1CSc1nc2ccccc2[nH]1	71.9% (active)
CCCN1CCC(=O)N(C(CSc2ccc(OC)cc2)Cc2ccccc2)CC1 (stereo not drawn)	-5.53% (inactive)
CCOc1ccc(NC(=O)CC(Cc2ccc(Cl)cc2)C(=O)O)cc1 (stereo not drawn)	-2.62% (inactive)
O=S(=O)(N/N=C\c1cccn1-c1ccccc1)c1ccc2ccccc2c1	-11.6% (inactive)
O=C(N/C(=C\c1ccc([N+](=O)[O-])cc1)C(=O)N1CCCCC1)c1ccco1	-18.7% (inactive)
COc1ccc(N(Cc2ccccc2)S(=O)(=O)c2cccc(C(=O)O)c2)cc1	-12.2% (inactive)
c1ccc(Nc2nc(N3CCOCC3)c3ccccc3n2)cc1	-9.05% (inactive)

SMILES	inhibition
CCCOC(=O)c1[nH]c2c(c1C)C(=O)CC(c1cccs1)C2 (stereo not drawn)	-12.4% (inactive)
C#CC(C)(C)NC(=O)c1cnc(-c2ccccc2)nc1-c1ccccc1	-5.15% (inactive)
CC(C)(C)C1CCc2c(sc3nc(SCC(N)=O)nc(N)c23)C1 (stereo not drawn)	42.9% (active)
O=C(COC(=O)c1n[nH]c2ccccc12)NCc1ccccc1	-4.54% (inactive)
C=CCOc1ccccc1NC(=O)CN1C(=O)CNC1=O	-4.23% (inactive)
Cn1ccc(=Nc2ccc(NC(=O)c3ccc(N=c4ccn(C)c5ccc([N+](=O)[O-])cc45)cc3)cc2)cc1	-0.904% (inactive)
C=CCN(CC=C)C(=O)COC(=O)c1n[nH]c2ccccc12	10.1% (inactive)
COc1ccc(NC(=O)CN2C(=O)COc3ccc(S(=O)(=O)N4CCOCC4)cc32)cc1	-3.8% (inactive)
CCCc1cc(=O)oc2c(C)c(OCC(=O)N3CCC(C(=O)O)CC3)ccc12	-4.56% (inactive)
C#CCSc1nnc(-c2sc3ccccc3c2Cl)o1	89.1% (active)
Cc1ccc(C)c(-n2cc(CN3CCN(C(=O)c4ncn[nH]4)CC3)c(-c3ccccc3)n2)c1	8.93% (inactive)
C[N+](C)(C)CCNC(=O)c1cc[n+](Cc2ccccc2)c(/C=N/O)c1	-12.2% (inactive)
O=C(OCC(=O)c1cccs1)c1ccc([N+](=O)[O-])o1	41.9% (inactive)
CSc1ccccc1NC(=O)c1cc(Cl)sc1Cl	25.1% (inactive)
O=C(NNC(=O)C(O)c1ccccc1)NC1CCCCC1 (stereo not drawn)	-13.5% (inactive)
Cc1cc(Cl)ccc1OCc1nc(-c2ccncc2)no1	129% (active)
COc1ccccc1CN1CCCC(N2CCN(c3ccc(F)cc3)CC2)C1 (stereo not drawn)	-2.63% (inactive)
CC(C)Cc1cc(C(=O)NCCc2ccccc2)no1	87.5% (active)
O=C(Nc1ccc2oc(-c3ccc4ccccc4c3)nc2c1)c1cccs1	80.9% (active)
Cc1ccc(/C=C2\CCn3c2nc2cc(C(=O)O)ccc2c3=O)c(C)c1	-4.26% (inactive)
COc1ccc(CNC(=O)CN(c2ccc(OC)c(Cl)c2)S(=O)(=O)c2ccc(C)cc2)cc1	15.2% (inactive)
COc1ccc(Nc2cc(Sc3ccc(OC)cc3)ncn2)cc1	4.28% (inactive)
Cc1[nH][nH]c(=O)c1C(c1ccc2c(c1)OCO2)c1c(C)[nH][nH]c1=O	-5.46% (inactive)
CCCCNC(=O)c1ccccc1NC(=O)C1=C(C)OCCS1	1.7% (inactive)
Cn1cc([N+](=O)[O-])c(C(=O)Nc2ccc3c(c2)OCCO3)n1	53.6% (active)

SMILES	inhibition
N#Cc1cccc(CN2CCC(=O)N([C@H](CO)c3ccccc3)CC2)c1	-4.45% (inactive)
Cc1ccccc1-c1nnn(CC(=O)c2ccc(S(=O)(=O)N3CCCC3)cc2)n1	-5.14% (inactive)
Cc1cccc(NC(=O)NC2(C)CCS(=O)(=O)C2)c1 (stereo not drawn)	11.8% (inactive)
O=C(O)Cn1c(Cc2ccccc2)nc2ccccc21	-5.35% (inactive)
COc1ccc(Cc2nnc(SC)[nH]c2=O)cc1	-10.4% (inactive)
O=S(=O)(Nc1cccc(-n2cnnn2)c1)c1cnc(Cl)c(Cl)c1	-9.74% (inactive)
CCOC(=O)c1cc(=O)c2ccc(OCc3ccccc3)cc2o1	-1.81% (inactive)
O=C(c1cccc(-n2cccc2)c1)N1CCN(S(=O)(=O)c2ccc(F)cc2)CC1	-1.04% (inactive)
Cc1nc(Nc2ccc3c(c2)OCCO3)c2nnn(Cc3ccccc3Cl)c2n1	153% (active)
CCOC(=O)C1C(c2ccc(Cl)cc2)NC(=S)NC1(O)C(F)(F)F (stereo not drawn)	-9.88% (inactive)
CCOc1ccc(CCNC(=O)CCc2nnc3ccc(N4CCCC4)nn23)cc1OCC	-2.23% (inactive)
Cc1cccc(C)c1OCC(=O)NC(Cc1c[nH]c2ccccc12)C(=O)O (stereo not drawn)	-4.32% (inactive)
Cc1ccc(C(=O)N2CCCCCC2)cc1Br	20.5% (inactive)
CCOc1ccc(C(=O)CCN2CCOCC2)cc1	-2.09% (inactive)
COc1ccccc1CC(=O)Nc1ccc(F)cc1F	1.11% (inactive)
CCOC(=O)[C@@H]1[C@H]2COc3cc(OC)ccc3[C@@H]2N2C(=O)N(c3cccc(C)c3)C(=O)[C@@]12C	-1.2% (inactive)
Clc1ccc2nc(CSc3ccccc3)cn2c1	31.5% (active)
CCOc1ccc(CN2CCNC(=O)C2CC(=O)NCCCC2CCCC2)cc1 (stereo not drawn)	19% (active)
O=C(NC1CCCCC1)C1c2ccccc2C(=O)N1Cc1ccco1 (stereo not drawn)	2.78% (inactive)
O=C(CSc1nccc(=O)[nH]1)Nc1ccc(N2CCOCC2)c(Cl)c1	-5.56% (inactive)
O=C(Cc1ccc(F)cc1)N/N=C/c1ccc2c(c1)OCO2	42.2% (inactive)
COc1ccccc1OCC(O)CN1CCOCC1 (stereo not drawn)	-3.66% (inactive)
O=C(Nc1ncc2c(n1)CC(c1ccco1)CC2=O)c1ccc(Cl)cc1 (stereo not drawn)	1.6% (inactive)
